Values joined by “and” are separate entries in the source; they are usually repeats but may differ in a detail not shown here. Equal values may be shown once. Inconclusive results are not listed. Active and inactive are the calls of the source. Unless noted, the call rests on the fitted dose curve; in most records, active means well fitted curve in the direction sought with a large enough effect; inconclusive means small, poorly fitted or top-dose-only effect, or another doubt; inactive means no such curve, though single readings can be large; an effect the other way counts as inactive or inconclusive.

For one test, the system named is FAB9. Briefly: qHTS profiling for inhibitors of Plasmodium falciparum proliferation (AID 504749).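 Further: 0% = DMSO vehicle and full inhibition = artemisinin control; nearly all actives have a fitted effect of over 60% in size.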 As to conditions: P. falciparum in erythrocytes, SYBR Green DNA, 72 h; series mostly up to 12.8 µM. Summed up:
(§1)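 P. falciparum-infected erythrocytes (0.3% parasitemia, 2.5% hematocrit final) were exposed to compounds for 72 h at 37 C in 5% CO2, then lysed with SYBR Green buffer overnight at room temperature; parasite DNA fluorescence was normalized to artemisinin and DMSO controls.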
On the technique in general: Quantitative high-throughput screening tests each substance at several concentrations.

In the next test the test system is GB4. The test is described as above. The following applies: P. falciparum in erythrocytes, SYBR Green DNA, 72 h; series mostly up to 12.8 µM. Summed up: as §1
Another test relates to HB3. The description is as above. The following applies: P. falciparum in erythrocytes, SYBR Green DNA, 72 h; series mostly up to 12.8 µM. Summed up: as §1
For the next test, the system named is ICS. The test is described as above. The following applies: P. falciparum in erythrocytes, SYBR Green DNA, 72 h; series mostly up to 12.8 µM. Summed up: as §1
For the next test, the system named is JCK. The test is described as above. As to conditions: P. falciparum in erythrocytes, SYBR Green DNA, 72 h; series mostly up to 12.8 µM. Summed up:
as §1

The next test has as its system N140. Described as above. As to conditions: P. falciparum in erythrocytes, SYBR Green DNA, 72 h; series mostly up to 12.8 µM. Summed up: as §1
The next test has as its system P93_24. The description is as above. As to conditions: P. falciparum in erythrocytes, SYBR Green DNA, 72 h; series mostly up to 12.8 µM. Summed up: as §1
The test system of the next test is P94_40. The description is as above. The following applies: P. falciparum in erythrocytes, SYBR Green DNA, 72 h; series mostly up to 12.8 µM. Summed up:
as §1

In a further test the test system is PAD. The test is described as above. As to conditions: P. falciparum in erythrocytes, SYBR Green DNA, 72 h; series mostly up to 12.8 µM. Summed up:
as §1

For another test, the system named is PC15. The test is described as above. The following applies: P. falciparum in erythrocytes, SYBR Green DNA, 72 h; series mostly up to 12.8 µM. Summed up:
as §1

The subject of the next test is PC26. The test is described as above. The following applies: P. falciparum in erythrocytes, SYBR Green DNA, 72 h; series mostly up to 12.8 µM. Summed up:
as §1

Another test relates to PC49. Described as above. The following applies: P. falciparum in erythrocytes, SYBR Green DNA, 72 h; series mostly up to 12.8 µM. Summed up: as §1
For another test, the system named is SC27B. The test is described as above. The following applies: P. falciparum in erythrocytes, SYBR Green DNA, 72 h; series mostly up to 12.8 µM. Summed up: as §1
The next test relates to TAB109. The description is as above. The following applies: P. falciparum in erythrocytes, SYBR Green DNA, 72 h; series mostly up to 12.8 µM. Summed up:
as §1

A further test has as its system TAB113. The test is described as above. As to conditions: P. falciparum in erythrocytes, SYBR Green DNA, 72 h; series mostly up to 12.8 µM. Summed up:
as §1

A further test relates to TAB165. Described as above. As to conditions: P. falciparum in erythrocytes, SYBR Green DNA, 72 h; series mostly up to 12.8 µM. Summed up: as §1
For a further test, the system named is W2. The test is described as above. The following applies: P. falciparum in erythrocytes, SYBR Green DNA, 72 h; series mostly up to 12.8 µM. Summed up: as §1
Test [1] in a line: Confirmation and Secondary Assay for Modulators of Hemoglobin Beta Chain Splicing at IVS2 654 locus (AID 910).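 Further: per-well total GFP intensity by laser scanning cytometry after 2-day treatment; % of control where 0% means no effect.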 Summed up: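 HeLa cells stably carrying EGFP interrupted by mutant beta-globin IVS2-654 intron (CMV-driven) were treated with compound for 2 days at 37C; corrected splicing was scored as total peak GFP intensity per well (488 nm excitation, 500-520 nm emission).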
The nature of test [2]: Confirmation and Secondary Assay for Modulators of Hemoglobin Beta Chain Splicing at IVS2 705 locus (AID 930).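 Further: HeLa cells stably expressing the EGFP-705 splicing reporter; GFP fluorescence per well restored by corrected splicing of the IVS2-705 intron in EGFP; % of control where 0% means no effect.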 Summed up: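 Secondary splice-site specificity test uses HeLa expressing CMV-driven EGFP interrupted by IVS2-705; cells were treated 2 days at 37C with 500 nM antisense PNA as positive control.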
Test [3] can be described thus: qHTS Assay for Lipid Storage Modulators (AID 1519; calls by dose curve; on activity change, negative = inhibition: on the % scale 0 is the no-effect control and ±100 the full control effect). As to conditions: Drosophila S3 cells, BODIPY lipid droplet/cell ratio, laser cytometry, cells loaded with oleic acid. Summed up: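 Cells seeded at 5,000 per well were treated with compounds over a concentration series and loaded with oleic acid (400 uM, as added). Lipid droplet fluorescence (488 nm excitation, 500-530 nm channel) was read by laser-scanning cytometry and normalized to 20 uM Triacsin C.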

Take `COc1ccc(C[C@@H]2c3cc(OC)c(OC)cc3CC[N@+]2(C)CCC(=O)OCCCCCOC(=O)CC[N@@+]2(C)CCc3cc(OC)c(OC)cc3[C@H]2Cc2ccc(OC)c(OC)c2)cc1OC`: the Potency result with FAB9, in the test with GB4, in the test with HB3, in the test on ICS, in the test with JCK and in the test on N140 was “inactive” each time. Moreover, the Potency result with P93_24, in the test on P94_40, in the test on PAD, in the test with PC15, in the test on PC26 and in the test with PC49 was “inactive” in each case. The Potency entry with SC27B, in the test with TAB109, in the test with TAB113, in the test with TAB165 and in the test with W2 was “inactive” each time.

`Nc1ncnc2c1ncn2C1OC(CO)C(O)C1O` (configuration not stated): the Potency result in test [1] was “inactive”. Besides, the compound was classed as inactive in [2]. Also, in test [3] (at 57.5 µM (top of the series)), the activity change, negative = inhibition is 9.6% (inactive) and 14.7% (inactive). The max response in [3] (measured here: cell count channel max response) is 19.8% and 38.9%; in [3] (measured here: lipid channel max response) it was 31.9% and 67.8%.

These data come from PubChem BioAssay (NCATS).
